Screens (PubChem BioAssay)
The list is not random: actives were taken first. Their share in the collection is about 3%.
SENP8 block-1 – SENP8 (human) protease inhibition | Q96LD8 | recombinant SENP8, Nedd8 substrate fluorescence | inhibition, % at 20 µM | hit rate 0.64% among 360,000 | AID 602440; in the data active = inhibition mostly above about 40%, no sharp cut-off; inactive = mostly below about 27%
C8 TRAIL sens – caspase-8 TRAIL sensitization; NB7+C8 cells + TRAIL, ATPlite viability luminescence; inhibition (viability loss, TRAIL sensitization), % at 10 µM; hit rate 1% among 360,000; AID 624354;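 active = compounds causing at least 50% loss of cell viability in the single-dose screen, relative to plate controls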
SENP7 block – inhibitors of human SENP7 protease; AID 434973; inhibition, % at 5 µM; recombinant SENP7, Z-RLRGG-aminoluciferin luminescence, 40 min; hit rate 1.5% among 330,000; Q9BQF6;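 active = inhibition above about 50% at the single test dose, limit read from the data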
PPC-1+TRAIL kill – kills PPC-1 cancer cells in the presence of TRAIL; PPC-1 cells + TRAIL, ATPLite viability luminescence; cell killing (% activity), % at 4 µM or 5 µM; hit rate 0.41% among 220,000;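 active = cell killing above 50% in the first pass at 4 µM, then a duplicate retest at 5 µM averaging 50% or more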
SENP6 block – SENP6 protease inhibition; Recombinant SENP6 catalytic domain, aminoluciferin luminescence; hit rate 1.8% among 330,000; inhibition, % at 10 µM;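 active = inhibition above about 50% at the single tested dose, limit read from the data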
Target sequence (Q9GZR1 628-1112 limits assumed): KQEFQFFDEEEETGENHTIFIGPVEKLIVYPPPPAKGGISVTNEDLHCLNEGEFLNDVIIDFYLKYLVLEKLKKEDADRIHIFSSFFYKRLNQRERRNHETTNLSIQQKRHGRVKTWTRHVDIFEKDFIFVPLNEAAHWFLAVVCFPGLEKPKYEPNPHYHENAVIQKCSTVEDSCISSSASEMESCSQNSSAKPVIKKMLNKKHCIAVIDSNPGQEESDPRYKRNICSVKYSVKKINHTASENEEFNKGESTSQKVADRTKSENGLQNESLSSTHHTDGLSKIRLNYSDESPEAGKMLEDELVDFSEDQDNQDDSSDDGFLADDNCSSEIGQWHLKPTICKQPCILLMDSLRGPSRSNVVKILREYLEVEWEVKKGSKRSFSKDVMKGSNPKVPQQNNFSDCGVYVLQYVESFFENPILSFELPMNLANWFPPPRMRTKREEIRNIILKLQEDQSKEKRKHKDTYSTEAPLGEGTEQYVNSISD
SENP8 block-2 – SENP8 protease inhibition; inhibition, % at 10 µM; Q96LD8; hit rate 1.2% among 330,000; purified SENP8, Z-RLRGG-aminoluciferin cleavage, luminescence; AID 2540; in the data active = inhibition above about 50%
Hits are given with their value; n = inactive; x = no result shown.

SMILES | SENP8 block-1 | C8 TRAIL sens | SENP7 block | PPC-1+TRAIL kill | SENP6 block | SENP8 block-2
CCOC(=O)C1=C(C)OC(=Cc2ccc(OC)cc2)C1=O | n | 69.7 | x | x | x | x
Cc1ccc2nc(NC(=S)NC(=O)c3ccco3)sc2c1 | n | 81.8 | x | n | x | x
CC(C)c1ccc(N=C2N=C(N)c3ccccc32)cc1 | n | 57.2 | n | n | n | n
Cc1ccc2cc(C(c3nnnn3C3CCCC3)N(Cc3cccnc3)Cc3ccco3)c(=O)[nH]c2c1 (stereo not given) | n | n | n | 53 | n | n
NNc1nc(C(F)(F)F)nc2ccccc12 | n | n | n | n | n | n
C=CCOn1c(C)c(C(C)=O)c2c3no[n+]([O-])c3ccc21 | n | 60 | n | n | n | n
Cc1cccc(C)c1NC(=O)C1c2ccccc2OCC(=O)N1Cc1ccccc1 (stereo not given) | n | n | x | x | x | x
COc1ccc(CCN2CC(C(=O)NCCc3ccccc3C(F)(F)F)CCC2=O)cc1 (stereo not given) | n | n | n | x | n | n
COc1ccccc1C1c2ccc3ccccc3c2Oc2ncn(CCN(C)C)c(=N)c21 (stereo not given) | n | n | n | x | n | n
CCCNC(=O)CN1C(=O)NC(Cc2c[nH]c3ccccc23)C1=O (stereo not given) | n | n | n | n | n | n
Cc1cccc(C)c1NC(=O)CNC(=O)CN1C(=O)NC2(CCc3ccccc32)C1=O (stereo not given) | n | n | n | x | n | n
Cc1cccc(NC(=S)N/N=C/c2ccc([N+](=O)[O-])s2)c1 | n | 48 | n | n | n | n
CCCCCCCCCC(=O)Nc1cccnc1 | x | x | n | n | n | n
CN(C)CCCNC(=O)c1ccccn1 | n | n | n | n | n | n
Cc1ccc(C(C)C)c(OCC(=O)Nc2ccc3c(c2)nc(CCN2CCCCC2)n3C)c1 | n | 55.5 | n | x | n | n
CC(=O)Nc1ccc(NC2=CC(=O)c3ccccc3C2=O)cc1 | n | n | n | x | n | n
COc1ccc(OCC(=O)N/N=C(\C)c2ccc(OC)cc2)cc1 | n | n | n | n | n | n
Cc1cc(Br)c(OCc2ccc(C(=O)N/N=C/c3ccc[nH]3)cc2)c(Br)c1 | n | 67.8 | n | x | n | n
O/C=c1\ccc2cccc3nc(C(F)(F)F)nc1c23 | 46 | n | n | x | n | n
CC(=NNC(=O)c1ccccc1N)c1ccccc1O | n | 54 | x | x | x | x
O=c1c2ccccc2oc2ccc(NCCCn3ccnc3)cc12 | n | 50 | n | x | n | n
CCC(C)C(=O)N1c2ccccc2C(=C2SC(C(=O)OC)=C(C(=O)OC)S2)C(=S)C1(C)C (stereo not given) | 55.6 | n | n | n | n | n
NC1=NC[C@H](CC2CCCCC2)N1CCc1cc(C(F)(F)F)cc(C(F)(F)F)c1 | n | 60 | n | n | n | n
Cc1ccc(-c2noc(N=O)c2NO)cc1 | n | n | n | n | n | n
Cc1cccc(NC(=O)CNC(=O)CSc2ncccn2)c1C | n | n | n | x | n | n
SMILES | SENP8 block-1 | C8 TRAIL sens | SENP7 block | PPC-1+TRAIL kill | SENP6 block | SENP8 block-2
CCOC(=O)c1cnc2c(Cl)c(Cl)ccc2c1N1CCN(C)CC1 | n | 58.7 | n | n | n | n
Cc1c(Br)c([N+](=O)[O-])nn1C(C)C(=O)N1CCCc2ccccc21 (stereo not given) | n | n | n | n | n | n
Cc1nn(C)c(C)c1CCC(=O)NC1CC(C)(C)Cc2c1cnn2-c1ccccc1 (stereo not given) | n | n | n | x | n | n
Cc1ccc2c(cnn2C(=O)CCCC(=O)NC(C)c2ccccc2)c1 (stereo not given) | n | n | n | x | n | n
O=C(N/N=C/c1cccc(O)c1)c1ccc2c(c1)OCCO2 | n | 88.9 | n | x | n | n
CCOCCCN(C)C1CCN(S(=O)(=O)c2csc(C(N)=O)c2)CC1 | n | n | n | x | n | n
CCn1c(=O)c2sccc2n(Cc2cccc(C)c2)c1=O | n | n | n | x | n | n
Cc1onc(-c2ccccc2)c1C(=O)N1CCC(C)(C(=O)NS(=O)(=O)C2CC2)C1 (stereo not given) | n | n | x | x | x | x
COc1ccc(C(=O)Nc2ccc(Nc3ccccc3)cc2)cc1Br | n | n | n | x | n | n
